What all share (assay): DAPPL (digital affinity profiling via proximity ligation, sequencing); 10 mM Tris-HCl pH 7.5, 50 mM NaCl, 1 mM DTT, 4% glycerol, room temperature, 30 min; GST-TFs on glutathione beads, 16-mer random dsDNA library, 0.1% formaldehyde crosslink after washing; high values mean tight binding
Settings in all cases: protein: recombinant; tags: N-terminal GST; dsDNA, one strand shown

For one assay, the target named is T1, FLI1 (Homo sapiens, UniProt Q01543 1-452).
T1 sequence: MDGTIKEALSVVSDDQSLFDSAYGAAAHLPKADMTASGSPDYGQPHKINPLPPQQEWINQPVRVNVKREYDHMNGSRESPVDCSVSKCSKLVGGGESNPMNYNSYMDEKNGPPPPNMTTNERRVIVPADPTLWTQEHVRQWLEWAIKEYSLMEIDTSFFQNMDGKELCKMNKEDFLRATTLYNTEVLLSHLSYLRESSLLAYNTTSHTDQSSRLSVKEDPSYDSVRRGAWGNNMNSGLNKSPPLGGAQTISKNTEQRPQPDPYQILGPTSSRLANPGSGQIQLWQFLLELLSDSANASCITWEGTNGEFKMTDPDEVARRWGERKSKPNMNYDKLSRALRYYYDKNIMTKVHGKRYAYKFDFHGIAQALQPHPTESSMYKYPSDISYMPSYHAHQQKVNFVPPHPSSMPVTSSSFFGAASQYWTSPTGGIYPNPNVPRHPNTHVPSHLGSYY
An outline of the steps:
(§1)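 A tag-only sample was pooled with DNA-barcoded human transcription factors that had been expressed in yeast as GST fusions and captured on glutathione beads. The pools were incubated for 30 min at room temperature with 200 nmole of a random double-stranded 16-mer DNA library in Tris/NaCl/DTT/glycerol buffer, then washed, crosslinked with 0.1% formaldehyde, proximity-ligated (BsaI/T4 ligase, 1 h, 37 °C), PCR-amplified and sequenced on an Illumina NextSeq500. Binding signal is each hexamer's read frequency for a factor divided by its frequency for the tag-only sample.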

In the next assay the target is T2, ELK1 (Homo sapiens, UniProt P19419 1-428).
T2 sequence: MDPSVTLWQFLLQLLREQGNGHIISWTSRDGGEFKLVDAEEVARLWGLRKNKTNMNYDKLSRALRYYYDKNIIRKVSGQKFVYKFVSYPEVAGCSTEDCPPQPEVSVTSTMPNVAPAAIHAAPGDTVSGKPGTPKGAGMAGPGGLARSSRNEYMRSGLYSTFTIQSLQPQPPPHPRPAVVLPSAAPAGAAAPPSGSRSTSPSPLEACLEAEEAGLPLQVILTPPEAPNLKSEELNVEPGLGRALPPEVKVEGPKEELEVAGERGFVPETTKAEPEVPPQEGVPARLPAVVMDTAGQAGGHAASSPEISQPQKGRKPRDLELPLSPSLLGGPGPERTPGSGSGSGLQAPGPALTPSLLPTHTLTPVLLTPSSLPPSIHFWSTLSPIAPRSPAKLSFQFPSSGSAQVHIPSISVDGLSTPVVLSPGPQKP
In short, it runs like this:
as §1

In a further assay the target is T3, GABPA (Homo sapiens, UniProt Q06546 1-454).
T3 sequence: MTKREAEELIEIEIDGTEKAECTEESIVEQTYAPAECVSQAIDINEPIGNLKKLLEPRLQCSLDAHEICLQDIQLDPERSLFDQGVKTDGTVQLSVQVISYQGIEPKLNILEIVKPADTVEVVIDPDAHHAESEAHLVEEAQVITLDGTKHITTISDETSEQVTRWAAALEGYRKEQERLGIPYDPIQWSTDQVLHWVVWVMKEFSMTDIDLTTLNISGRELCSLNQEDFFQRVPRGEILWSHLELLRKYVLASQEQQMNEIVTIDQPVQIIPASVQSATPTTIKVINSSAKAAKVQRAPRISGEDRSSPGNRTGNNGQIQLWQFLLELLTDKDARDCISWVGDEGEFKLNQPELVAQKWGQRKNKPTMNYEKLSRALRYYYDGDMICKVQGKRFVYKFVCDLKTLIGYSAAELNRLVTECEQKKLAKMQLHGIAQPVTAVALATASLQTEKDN
An outline of the steps: as §1

The target in another assay is T4, ERG (Homo sapiens, UniProt P11308 1-479).
T4 sequence: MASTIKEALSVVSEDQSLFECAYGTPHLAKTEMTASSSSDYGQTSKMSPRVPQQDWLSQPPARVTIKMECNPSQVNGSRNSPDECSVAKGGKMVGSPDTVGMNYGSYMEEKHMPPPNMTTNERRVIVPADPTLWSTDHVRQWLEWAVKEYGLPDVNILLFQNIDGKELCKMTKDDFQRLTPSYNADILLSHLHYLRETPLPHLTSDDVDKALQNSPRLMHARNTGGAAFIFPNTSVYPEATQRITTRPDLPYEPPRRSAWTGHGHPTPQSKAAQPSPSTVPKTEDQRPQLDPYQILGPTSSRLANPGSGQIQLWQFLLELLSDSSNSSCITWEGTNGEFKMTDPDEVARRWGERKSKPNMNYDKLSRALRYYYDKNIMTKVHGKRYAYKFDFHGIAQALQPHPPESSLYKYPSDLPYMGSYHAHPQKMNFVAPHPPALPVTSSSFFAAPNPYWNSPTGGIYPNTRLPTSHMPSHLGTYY
In short, it runs like this:
as §1

The target in the next assay is ELF1 (Homo sapiens, UniProt P32519 1-619). An outline of the steps:
as §1

The next assay addresses T5, EHF (Homo sapiens, UniProt Q9NZC4 1-300).
T5 sequence: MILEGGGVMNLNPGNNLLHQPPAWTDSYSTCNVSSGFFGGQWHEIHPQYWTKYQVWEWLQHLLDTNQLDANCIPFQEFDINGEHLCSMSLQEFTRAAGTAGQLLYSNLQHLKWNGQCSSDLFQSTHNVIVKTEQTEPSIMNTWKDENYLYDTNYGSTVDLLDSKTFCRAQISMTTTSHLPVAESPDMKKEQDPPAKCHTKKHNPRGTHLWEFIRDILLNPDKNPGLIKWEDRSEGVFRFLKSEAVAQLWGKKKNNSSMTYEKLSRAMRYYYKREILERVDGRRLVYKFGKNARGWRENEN
An outline of the steps:
as §1

A further assay deals with SPI1 (Homo sapiens, UniProt P17947 1-270). In short, it runs like this:
as §1

The next assay has as its target SPIB (Homo sapiens, UniProt Q01892 1-262). In short, it runs like this: as §1
The next assay addresses T6, ELK3 (Homo sapiens, UniProt P41970 1-407).
T6 sequence: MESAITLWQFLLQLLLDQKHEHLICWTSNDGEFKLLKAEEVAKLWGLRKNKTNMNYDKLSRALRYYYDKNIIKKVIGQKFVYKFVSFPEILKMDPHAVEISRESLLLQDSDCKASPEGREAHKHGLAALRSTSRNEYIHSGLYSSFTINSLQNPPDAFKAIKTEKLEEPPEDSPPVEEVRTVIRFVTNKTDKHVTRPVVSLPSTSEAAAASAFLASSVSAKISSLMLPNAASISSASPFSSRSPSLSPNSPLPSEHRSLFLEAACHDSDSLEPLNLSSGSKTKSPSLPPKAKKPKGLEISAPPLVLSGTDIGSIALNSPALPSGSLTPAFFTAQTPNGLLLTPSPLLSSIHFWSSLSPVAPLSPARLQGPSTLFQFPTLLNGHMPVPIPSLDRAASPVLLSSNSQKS
In short, it runs like this: as §1

For another assay, the target named is T7, FEV (Homo sapiens, UniProt Q99581 1-238).
T7 sequence: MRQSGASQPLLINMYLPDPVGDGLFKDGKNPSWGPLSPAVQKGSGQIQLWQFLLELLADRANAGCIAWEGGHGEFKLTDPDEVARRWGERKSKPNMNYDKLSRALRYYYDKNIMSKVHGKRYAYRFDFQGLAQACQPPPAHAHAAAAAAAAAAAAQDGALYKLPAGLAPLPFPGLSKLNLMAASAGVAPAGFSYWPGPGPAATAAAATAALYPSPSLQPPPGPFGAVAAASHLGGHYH
In short, it runs like this: as §1

The target of the next assay is ETV5 (Homo sapiens, UniProt P41161 1-510). An outline of the steps: as §1
ETV5, sequence (P41161 whole entry): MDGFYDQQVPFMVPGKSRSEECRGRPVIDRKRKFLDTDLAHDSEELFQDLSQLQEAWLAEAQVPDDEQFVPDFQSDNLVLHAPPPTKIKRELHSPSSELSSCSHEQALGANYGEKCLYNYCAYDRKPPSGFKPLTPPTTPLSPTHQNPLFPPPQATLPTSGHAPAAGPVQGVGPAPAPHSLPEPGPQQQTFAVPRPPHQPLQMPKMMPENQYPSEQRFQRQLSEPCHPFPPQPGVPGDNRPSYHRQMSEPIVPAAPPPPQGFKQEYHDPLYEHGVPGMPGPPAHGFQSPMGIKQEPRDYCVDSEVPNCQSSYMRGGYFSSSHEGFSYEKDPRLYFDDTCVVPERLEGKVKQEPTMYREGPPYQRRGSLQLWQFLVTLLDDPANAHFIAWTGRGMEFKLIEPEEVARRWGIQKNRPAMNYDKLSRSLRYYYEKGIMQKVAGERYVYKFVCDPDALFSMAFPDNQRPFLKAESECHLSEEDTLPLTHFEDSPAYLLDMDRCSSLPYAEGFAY
A further assay deals with T8, SPIC (Homo sapiens, UniProt Q8N5J4 1-248).
T8 sequence: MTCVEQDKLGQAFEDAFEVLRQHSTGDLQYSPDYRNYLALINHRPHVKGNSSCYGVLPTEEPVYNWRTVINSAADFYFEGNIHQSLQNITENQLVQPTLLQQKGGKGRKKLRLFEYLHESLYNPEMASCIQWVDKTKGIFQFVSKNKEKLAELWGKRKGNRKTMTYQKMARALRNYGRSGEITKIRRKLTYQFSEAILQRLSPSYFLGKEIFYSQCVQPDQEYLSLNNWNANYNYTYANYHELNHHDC
An outline of the steps:
as §1

The next assay has as its target ELF4 (Homo sapiens, UniProt Q99607 1-663). An outline of the steps:
as §1

Another assay has as its target T9, ELK4 (Homo sapiens, UniProt P28324-2 1-405).
T9 sequence: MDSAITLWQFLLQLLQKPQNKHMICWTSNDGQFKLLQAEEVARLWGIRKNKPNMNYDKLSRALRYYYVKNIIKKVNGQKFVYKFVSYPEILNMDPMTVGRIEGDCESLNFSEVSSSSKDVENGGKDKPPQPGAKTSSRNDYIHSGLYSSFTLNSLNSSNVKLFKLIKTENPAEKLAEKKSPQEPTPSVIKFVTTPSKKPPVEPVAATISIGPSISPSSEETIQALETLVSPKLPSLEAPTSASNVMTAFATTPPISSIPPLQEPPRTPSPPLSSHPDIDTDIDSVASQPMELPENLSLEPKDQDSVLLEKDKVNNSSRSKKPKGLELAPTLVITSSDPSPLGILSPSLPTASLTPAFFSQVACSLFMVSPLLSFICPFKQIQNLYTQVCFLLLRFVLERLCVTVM
In short, it runs like this:
as §1

Another assay deals with T10, ETV2 (Homo sapiens, UniProt O00321 1-342).
T10 sequence: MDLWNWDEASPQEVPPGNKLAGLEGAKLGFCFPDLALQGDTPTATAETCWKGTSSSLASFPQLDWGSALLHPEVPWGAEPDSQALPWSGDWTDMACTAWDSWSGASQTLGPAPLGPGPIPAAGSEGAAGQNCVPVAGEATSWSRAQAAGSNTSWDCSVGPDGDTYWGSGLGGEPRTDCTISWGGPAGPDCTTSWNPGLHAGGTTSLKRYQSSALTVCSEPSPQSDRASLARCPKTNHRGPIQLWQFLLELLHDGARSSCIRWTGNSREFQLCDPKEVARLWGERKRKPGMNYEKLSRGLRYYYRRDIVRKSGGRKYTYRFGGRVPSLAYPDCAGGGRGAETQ
An outline of the steps: as §1

A further assay deals with T11, ELF3 (Homo sapiens, UniProt P78545 1-371).
T11 sequence: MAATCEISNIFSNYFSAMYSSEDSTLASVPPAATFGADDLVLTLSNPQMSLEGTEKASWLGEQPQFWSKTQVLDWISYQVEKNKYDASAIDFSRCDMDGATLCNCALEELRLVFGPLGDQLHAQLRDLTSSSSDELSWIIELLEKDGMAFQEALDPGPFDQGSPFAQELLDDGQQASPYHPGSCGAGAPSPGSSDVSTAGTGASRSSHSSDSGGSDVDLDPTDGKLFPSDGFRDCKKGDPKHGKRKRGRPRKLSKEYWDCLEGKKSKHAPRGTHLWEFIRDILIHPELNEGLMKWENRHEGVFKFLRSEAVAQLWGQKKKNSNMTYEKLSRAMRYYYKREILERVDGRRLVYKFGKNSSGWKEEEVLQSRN
In short, it runs like this:
as §1

The target in a further assay is ETV1 (Homo sapiens, UniProt P50549 1-477). An outline of the steps:
as §1

ETV1, sequence (P50549 whole entry): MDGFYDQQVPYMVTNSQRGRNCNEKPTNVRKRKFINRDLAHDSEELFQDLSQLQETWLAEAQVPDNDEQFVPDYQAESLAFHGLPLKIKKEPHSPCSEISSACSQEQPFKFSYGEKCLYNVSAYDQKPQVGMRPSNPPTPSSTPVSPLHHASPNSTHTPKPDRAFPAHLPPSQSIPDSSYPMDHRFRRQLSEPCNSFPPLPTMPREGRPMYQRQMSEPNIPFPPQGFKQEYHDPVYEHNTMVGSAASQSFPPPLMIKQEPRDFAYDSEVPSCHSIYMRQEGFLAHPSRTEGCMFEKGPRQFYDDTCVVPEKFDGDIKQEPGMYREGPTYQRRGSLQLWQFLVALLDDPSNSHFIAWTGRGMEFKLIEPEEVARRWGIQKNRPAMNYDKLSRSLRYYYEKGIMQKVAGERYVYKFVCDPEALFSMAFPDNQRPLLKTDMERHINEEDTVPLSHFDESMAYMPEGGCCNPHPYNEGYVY
ELF1, sequence (P32519 whole entry): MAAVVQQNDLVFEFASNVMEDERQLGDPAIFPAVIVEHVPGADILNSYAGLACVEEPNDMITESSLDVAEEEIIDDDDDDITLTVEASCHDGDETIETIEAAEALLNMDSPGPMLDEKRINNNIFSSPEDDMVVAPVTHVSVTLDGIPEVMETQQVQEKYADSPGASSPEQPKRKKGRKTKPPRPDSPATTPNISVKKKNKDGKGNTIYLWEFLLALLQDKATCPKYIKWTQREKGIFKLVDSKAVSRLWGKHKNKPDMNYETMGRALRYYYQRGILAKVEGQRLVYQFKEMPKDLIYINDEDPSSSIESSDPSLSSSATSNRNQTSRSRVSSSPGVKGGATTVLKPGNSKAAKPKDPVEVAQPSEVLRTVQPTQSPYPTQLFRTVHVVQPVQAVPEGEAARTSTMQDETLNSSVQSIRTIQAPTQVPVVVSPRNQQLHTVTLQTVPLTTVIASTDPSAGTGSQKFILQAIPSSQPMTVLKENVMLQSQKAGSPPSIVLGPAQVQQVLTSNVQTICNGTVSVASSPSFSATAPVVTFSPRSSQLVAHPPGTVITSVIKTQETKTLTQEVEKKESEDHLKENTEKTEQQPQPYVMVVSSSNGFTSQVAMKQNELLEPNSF
SPIB, sequence (Q01892 whole entry): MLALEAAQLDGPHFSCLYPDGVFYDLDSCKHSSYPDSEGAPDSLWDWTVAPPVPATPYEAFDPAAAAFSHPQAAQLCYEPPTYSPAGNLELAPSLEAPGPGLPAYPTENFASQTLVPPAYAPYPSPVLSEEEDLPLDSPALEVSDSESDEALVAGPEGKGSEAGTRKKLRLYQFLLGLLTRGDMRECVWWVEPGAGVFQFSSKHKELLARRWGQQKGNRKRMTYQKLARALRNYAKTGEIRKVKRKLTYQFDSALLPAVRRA
ELF4, sequence (Q99607 whole entry): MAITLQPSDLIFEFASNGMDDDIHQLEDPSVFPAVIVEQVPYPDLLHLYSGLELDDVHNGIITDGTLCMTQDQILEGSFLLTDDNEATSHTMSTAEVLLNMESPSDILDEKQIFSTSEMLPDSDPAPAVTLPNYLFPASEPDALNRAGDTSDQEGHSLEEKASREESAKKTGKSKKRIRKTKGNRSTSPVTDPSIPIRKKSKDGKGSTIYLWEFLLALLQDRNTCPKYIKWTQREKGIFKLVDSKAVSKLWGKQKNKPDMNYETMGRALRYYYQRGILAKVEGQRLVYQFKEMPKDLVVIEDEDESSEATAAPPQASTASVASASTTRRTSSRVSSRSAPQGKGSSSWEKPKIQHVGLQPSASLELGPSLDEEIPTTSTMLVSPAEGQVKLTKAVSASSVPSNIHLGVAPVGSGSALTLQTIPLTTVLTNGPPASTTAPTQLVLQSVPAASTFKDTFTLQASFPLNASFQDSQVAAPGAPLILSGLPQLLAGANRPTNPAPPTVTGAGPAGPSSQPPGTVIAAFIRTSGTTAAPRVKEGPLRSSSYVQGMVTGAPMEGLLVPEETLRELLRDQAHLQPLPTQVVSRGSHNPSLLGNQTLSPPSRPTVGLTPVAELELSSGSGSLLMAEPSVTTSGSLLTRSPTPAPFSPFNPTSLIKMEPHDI

For the sequence TACCGG, the binding signal with FLI1 is 1.52 fold enrichment (6-mer frequency, TF over GST control); in the assay with ELK1, 1.55 fold enrichment (6-mer frequency, TF over GST control); with GABPA, 1.52 fold enrichment (6-mer frequency, TF over GST control); with ERG, 1.77 fold enrichment (6-mer frequency, TF over GST control); in the assay with ELF1, 1.53 fold enrichment (6-mer frequency, TF over GST control); in the assay with EHF, 1.67 fold enrichment (6-mer frequency, TF over GST control). Moreover, the binding signal is 1.43 fold enrichment (6-mer frequency, TF over GST control) with SPI1; 1.61 fold enrichment (6-mer frequency, TF over GST control) with SPIB; 1.56 fold enrichment (6-mer frequency, TF over GST control) in the assay with ELK3; 2.1 fold enrichment (6-mer frequency, TF over GST control) with FEV; 1.68 fold enrichment (6-mer frequency, TF over GST control) with ETV5; 1.43 fold enrichment (6-mer frequency, TF over GST control) with SPIC. The binding signal with ELF4 was 1.51 fold enrichment (6-mer frequency, TF over GST control); with ELK4, 1.4 fold enrichment (6-mer frequency, TF over GST control); in the assay with ETV2 it was 1.5 fold enrichment (6-mer frequency, TF over GST control); in the assay with ELF3 it was 1.78 fold enrichment (6-mer frequency, TF over GST control); in the assay with ETV1, 1.73 fold enrichment (6-mer frequency, TF over GST control).

Source of the values: article PMC7862700, “An all-to-all approach to the identification of sequence-specific readers for epigenetic DNA modifications on cytosine”.
